Test results as given in PubChem BioAssay (Tox21).
Records with an inconclusive call do not appear. Entries that show only a call come without a potency. Calls of active or inactive are those of the source. The call rests on the fitted dose curve; in most records, active means well fitted curve in the direction sought with a large enough effect in the repeat runs; inconclusive means weak or mixed curves; inactive means no such curve, though single readings can be large; an effect the other way counts as inactive or inconclusive.

Tested on: not listed separately
Experiment: qHTS assay to identify small molecule antagonists of the androgen receptor (AR) signaling pathway using the MDA cell line in the presence of 0.5 nM R1881 - cell viability counter screen (AID 1259242); further: nearly all actives have a fitted effect of over 45% in size
Conditions: MDA-kb2 viability, CellTiter-Fluor protease fluorescence, 16 h; series mostly up to 92.4 µM
Method in brief: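 Human breast carcinoma MDA-kb2 cells, cultured without CO2, receive compounds alongside 0.5 nM (final) R1881 agonist. After 16 hr at 37C, viability is taken as live-cell protease signal.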

| SMILES | Potency |
| --- | --- |
| CC(C)(O)CCc1ccccc1 | inactive |
| C=C(C)C(=O)OCCC(F)(F)C(F)(F)C(F)(F)C(F)(F)C(F)(F)C(F)(F)F | inactive |
| O=C(O)CO | inactive |
| COc1ccc(-n2nc(C(F)F)cc2-c2ccc(S(C)=O)cc2)cc1 (centres undefined) | inactive |
| O=[N+]([O-])c1ccc2ncccc2c1 | inactive |
| O=C(/C=C/c1ccc([N+](=O)[O-])cc1)c1ccccc1 | inactive |
| COC(C)(C)OC | inactive |
| C=CCOC(=O)COCCC(C)C | inactive |
| NC(=O)c1ccccc1[N+](=O)[O-] | inactive |
| CCC(CO)(CO)[N+](=O)[O-] | inactive |
| CC(C)OC(=O)c1ccccc1C(=O)OC(C)C | inactive |
| Cc1ccc(N(CCO)CCO)cc1 | inactive |
| CCOc1ncc(F)c(=O)[nH]1 | inactive |
| FC(F)(F)C(F)(F)C(F)(F)C(F)(F)CCI | inactive |
| CC(C)c1ccc(C(=O)N=C(N)N)cc1S(C)(=O)=O | inactive |
| CC(C)(C)CCCCCCOC(=O)c1ccccc1C(=O)OCCCCCCC(C)(C)C | inactive |

Biological target: Estrogen receptor (Homo sapiens) (UniProt P03372)
Sequence (P03372 whole entry, looked up): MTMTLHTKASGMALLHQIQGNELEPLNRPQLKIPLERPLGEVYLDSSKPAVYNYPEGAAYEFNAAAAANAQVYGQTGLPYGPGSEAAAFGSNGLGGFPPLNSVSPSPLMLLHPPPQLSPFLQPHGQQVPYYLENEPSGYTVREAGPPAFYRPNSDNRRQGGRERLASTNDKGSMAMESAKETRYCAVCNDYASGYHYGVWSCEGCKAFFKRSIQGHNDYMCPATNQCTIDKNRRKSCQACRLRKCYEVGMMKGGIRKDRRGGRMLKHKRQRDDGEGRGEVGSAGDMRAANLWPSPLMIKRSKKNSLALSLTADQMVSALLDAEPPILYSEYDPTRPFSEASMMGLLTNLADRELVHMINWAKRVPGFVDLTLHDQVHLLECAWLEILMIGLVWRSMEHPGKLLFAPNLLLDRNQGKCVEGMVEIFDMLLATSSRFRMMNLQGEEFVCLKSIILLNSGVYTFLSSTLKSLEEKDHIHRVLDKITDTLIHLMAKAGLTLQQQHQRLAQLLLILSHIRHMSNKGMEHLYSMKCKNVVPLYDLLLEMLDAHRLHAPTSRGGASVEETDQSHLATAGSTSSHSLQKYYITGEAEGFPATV
Experiment: qHTS assay to identify small molecule antagonists of the estrogen receptor alpha (ER-alpha) signaling pathway using the BG1 cell line in the presence of 0.1 nM 17-beta-estradiol (AID 1259244); further: nearly all actives have a fitted effect of over 50% in size
Conditions: VM7Luc4E2 (BG1) ERE-luciferase, antagonist mode, 0.1 nM E2, 22 h; series mostly up to 92.4 µM
Method in brief: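 Seeding of stripped-serum-adapted VM7Luc4E2 cells, 24 h attachment, compound transfer, then 0.1 nM final 17beta-estradiol; after 22 h incubation, ONE-Glo reagent and luminescence reading.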

| SMILES | Potency |
| --- | --- |
| CC(C)C(=O)OCCOc1ccccc1 | inactive |
| CC(C)(C)C1(CCc2ccc(Cl)cc2)CO1 (centres undefined) | inactive |
| OCC(CO)n1cnc(-c2ccc(F)cc2)c1-c1ccnc(Oc2ccccc2)n1 | inactive |
| COc1cc(S(=O)(=O)Nc2ccccc2)c(OC)cc1N | inactive |
| CC(=O)OCCC1CCCCC1 | inactive |
| CC(=O)NNC(C)=O | inactive |
| CC(C)c1ccc(C#N)cc1 | inactive |
| CC[C@H]1OC(=O)[C@H](C)[C@@H](O[C@H]2C[C@@](C)(OC)[C@@H](O)[C@H](C)O2)[C@H](C)[C@@H](O[C@@H]2O[C@H](C)C[C@H](N(C)C)[C@H]2O)[C@](C)(O)C[C@@H](C)CN(C)[C@H](C)[C@@H](O)[C@]1(C)O | inactive |
| CCN(CC)CC(=O)Nc1c(C)cccc1C(=O)OC | inactive |
| C/C(C=O)=C\c1ccccc1 | inactive |
| CC(CO)(CO)C(=O)O | inactive |
| O=P(O)(O)Oc1ccccc1 | inactive |
| CCOCCC(=O)OCC | inactive |
| ClC1=C(Cl)C1(Cl)Cl | inactive |
| O=C(c1ccccc1)C1CCC1 | inactive |
| O=C(O)c1cccc(C[C@@H]2COc3ccc(OCc4nc5cc(F)ccc5s4)cc3[C@@H]2O)c1 | inactive |
| CCSC(=O)N(CC)CC | inactive |
| COC(OC)OC | inactive |
| O=C(NS(=O)(=O)/C=C/c1ccccc1)c1ccc(F)cc1Cl | inactive |
| O=C(O)c1cccc(Oc2ccccc2)c1 | inactive |

| SMILES | Potency |
| --- | --- |
| COC(=O)c1sccc1S(N)(=O)=O | inactive |
| CCOC(=O)C(C)O (centres undefined) | inactive |
| COC(=O)Nc1nc2ccc(C(=O)C3CC3)cc2[nH]1 | inactive |
| CC(C)(O)CCc1ccccc1 | inactive |
| C=C(C)C(=O)OCCC(F)(F)C(F)(F)C(F)(F)C(F)(F)C(F)(F)C(F)(F)F | inactive |
| O=C(O)CO | inactive |
| COc1ccc(-n2nc(C(F)F)cc2-c2ccc(S(C)=O)cc2)cc1 (centres undefined) | inactive |
| O=[N+]([O-])c1ccc2ncccc2c1 | inactive |
| O=C(/C=C/c1ccc([N+](=O)[O-])cc1)c1ccccc1 | inactive |
| COC(C)(C)OC | inactive |
| C=CCOC(=O)COCCC(C)C | inactive |
| NC(=O)c1ccccc1[N+](=O)[O-] | inactive |
| CCC(CO)(CO)[N+](=O)[O-] | inactive |
| CC(C)OC(=O)c1ccccc1C(=O)OC(C)C | inactive |
| Cc1ccc(N(CCO)CCO)cc1 | inactive |
| CCOc1ncc(F)c(=O)[nH]1 | inactive |
| FC(F)(F)C(F)(F)C(F)(F)C(F)(F)CCI | inactive |
| CC(C)c1ccc(C(=O)N=C(N)N)cc1S(C)(=O)=O | inactive |
| CC(C)(C)CCCCCCOC(=O)c1ccccc1C(=O)OCCCCCCC(C)(C)C | inactive |

Tested on: not listed separately
Experiment: qHTS assay to identify small molecule HDAC inhibitors (AID 1259364); further: potency means the concentration at half of the fitted maximal effect;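 further: wild-type HCT-116 cells with endogenous class I/II HDAC activity; nearly all actives have a fitted effect of over 45% in size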
Conditions: HCT-116 HDAC-Glo I/II luminescence, 2 h; series mostly up to 92.4 µM
Method in brief: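 After a 2 hr compound incubation (37C, 5% CO2), HCT-116 cells seeded at 1,500/well the day before received HDAC-Glo reagent; signal read as luminescence after 30 min at room temperature.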

| SMILES | Potency |
| --- | --- |
| CC(C)C(=O)OCCOc1ccccc1 | inactive |
| CC(C)(C)C1(CCc2ccc(Cl)cc2)CO1 (centres undefined) | inactive |
| OCC(CO)n1cnc(-c2ccc(F)cc2)c1-c1ccnc(Oc2ccccc2)n1 | inactive |
| COc1cc(S(=O)(=O)Nc2ccccc2)c(OC)cc1N | inactive |
| CC(=O)OCCC1CCCCC1 | inactive |
| CC(=O)NNC(C)=O | inactive |
| CC(C)c1ccc(C#N)cc1 | inactive |
| CC[C@H]1OC(=O)[C@H](C)[C@@H](O[C@H]2C[C@@](C)(OC)[C@@H](O)[C@H](C)O2)[C@H](C)[C@@H](O[C@@H]2O[C@H](C)C[C@H](N(C)C)[C@H]2O)[C@](C)(O)C[C@@H](C)CN(C)[C@H](C)[C@@H](O)[C@]1(C)O | inactive |
| CCN(CC)CC(=O)Nc1c(C)cccc1C(=O)OC | inactive |
| C/C(C=O)=C\c1ccccc1 | 30 µM (active) |
| CC(CO)(CO)C(=O)O | inactive |
| O=P(O)(O)Oc1ccccc1 | inactive |
| CCOCCC(=O)OCC | inactive |
| ClC1=C(Cl)C1(Cl)Cl | inactive |
| O=C(c1ccccc1)C1CCC1 | inactive |
| O=C(O)c1cccc(C[C@@H]2COc3ccc(OCc4nc5cc(F)ccc5s4)cc3[C@@H]2O)c1 | inactive |
| CCSC(=O)N(CC)CC | inactive |
| COC(OC)OC | inactive |
| O=C(NS(=O)(=O)/C=C/c1ccccc1)c1ccc(F)cc1Cl | inactive |
| O=C(O)c1cccc(Oc2ccccc2)c1 | inactive |

| SMILES | Potency |
| --- | --- |
| COC(=O)c1sccc1S(N)(=O)=O | inactive |
| CCOC(=O)C(C)O (centres undefined) | inactive |
| COC(=O)Nc1nc2ccc(C(=O)C3CC3)cc2[nH]1 | 23.7 µM (active) |
| CC(C)(O)CCc1ccccc1 | inactive |
| C=C(C)C(=O)OCCC(F)(F)C(F)(F)C(F)(F)C(F)(F)C(F)(F)C(F)(F)F | inactive |
| O=C(O)CO | inactive |
| COc1ccc(-n2nc(C(F)F)cc2-c2ccc(S(C)=O)cc2)cc1 (centres undefined) | inactive |
| O=[N+]([O-])c1ccc2ncccc2c1 | inactive |
| O=C(/C=C/c1ccc([N+](=O)[O-])cc1)c1ccccc1 | 8.65 µM (active) |
| COC(C)(C)OC | inactive |
| C=CCOC(=O)COCCC(C)C | inactive |
| NC(=O)c1ccccc1[N+](=O)[O-] | inactive |
| CCC(CO)(CO)[N+](=O)[O-] | inactive |
| CC(C)OC(=O)c1ccccc1C(=O)OC(C)C | inactive |
| Cc1ccc(N(CCO)CCO)cc1 | inactive |
| CCOc1ncc(F)c(=O)[nH]1 | inactive |
| FC(F)(F)C(F)(F)C(F)(F)C(F)(F)CCI | inactive |
| CC(C)c1ccc(C(=O)N=C(N)N)cc1S(C)(=O)=O | inactive |
| CC(C)(C)CCCCCCOC(=O)c1ccccc1C(=O)OCCCCCCC(C)(C)C | inactive |
